Results: PubChem BioAssay (NCI)
The panel holds about 83,000 compounds, 20% with a hit somewhere; the sample as a whole holds those more often.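 96-well plates, one dose, 48 hours. Percent growth reported; active if below 10.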 Activity calls are given as the source filed them.

What follows are compounds tested on DU-145 prostate (assay: NCI-60 one-dose screen, 48 h (100 = growth as untreated, 0 = no growth, -100 = all killed)). Conditions: 10 µM unless noted.
For `COc1cc(C(=O)n2nc(N3CCN(C)CC3)c3cc(N)ccc32)cc(OC)c1OC`, the growth was 22.5% (inactive). For `O=C1N[C@@H]2NC(=[N+]3CCOCC3)N[C@@H]2N1`, the growth was 114% (inactive). `N#Cc1c(N)nnn1Cc1cc(=O)oc2c1ccc1ccccc12` was tested, and the growth was 105% (inactive). In the case of `COc1cc(OC)cc(C2=C3CC[C@@H]4[C@H](CC[C@]5(C)C(=O)CC[C@@H]45)C3=CC3C(O)c4cccnc4N4C(=O)COC234)c1` (stereo not given in full), the growth is reported as 110% (inactive). With `C=C(C)[C@@H]1CC[C@]2(C(=O)N3CCN(C)CC3)CC[C@]3(C)[C@H](CC[C@@H]4[C@@]5(C)CC(=C/c6ccncc6)/C(=N/O)C(C)(C)[C@@H]5CC[C@]43C)[C@@H]12` the growth was 77.1% (inactive). `CN1CCN(Cc2ccc3c(NNC(=O)c4ccccc4)nc4cc(F)ccc4n23)CC1` was tested, and the growth was 27.1% (inactive). In the case of `CCOC(=O)c1c2c(n3ccc(C)cc13)C(=O)c1ccccc1C2=O`, the growth is reported as 102% (inactive). `CCCC(=O)NC(c1ccc2c(c1)OCO2)c1ccc2cccnc2c1O` (stereo not given) was tested, and the growth was 36.5% (inactive). `Cc1nc2sc(C(=O)Nc3ccccc3)c(N)c2cc1C(=O)c1ccccc1` was tested, and the growth was 56.1% (inactive). In the case of `COC(=O)c1ccc2c(c1)C(=O)c1c-2n(CCCN)c(=O)c2cc([N+](=O)[O-])ccc12`, the growth is reported as -100% (active). In the case of `CO[C@]12C=C/C(=C(/C(=O)OCc3cccnc3)C(=O)CCCCCCCC[C@@]3(OC)C=C/C(=C(/C(=O)OCc4cccnc4)C(=O)CCCCCCCC1)O3)O2`, the growth is reported as 20% (inactive). `Brc1c2c(c(Br)c3ccccc13)CCCC2` was tested, and the growth was 110% (inactive). `Cc1cc2c([nH]1)CSc1cc(S(=O)(=O)c3ccccc3)c(=O)[nH]c1-2` was tested, and the growth was 15% [100 µM] (inactive). For `CC1=C(Nc2ccc(N3CCN(C)CC3)cc2)C(=O)c2cncnc2C1=O`, the growth was 81% (inactive). With `CCCCCCC1(C)NCCO1` (stereo not given) the growth was 111% (inactive). For `C#CCOc1cccc(Nc2ncnc3ccc(NC(=O)CCl)cc23)c1`, the growth was -1.66% (active). With `COc1ccc(C(=O)C2C(c3ccc(OC)cc3)CN(C)C23C(=O)Nc2ccccc23)cc1` (stereo not given) the growth was 99% (inactive). For `CCN(CC)CCNC(=O)c1cn2ncnc(Oc3ccc(NC(=O)Nc4ccc(Cl)c(C(F)(F)F)c4)c(F)c3)c2c1C`, the growth was 8.01% (active). `CC(=O)OCc1nc(C#N)c(N(C)C)o1` was tested, and the growth was 110% (inactive). For `CN[C@]12CC3(C=CC(=O)C=C3)O[C@@]1(Cc1ccc(OC)cc1)N(C)C(=O)N2`, the growth was 85.2% (inactive). `C=C(CNCCc1ccc(O)cc1)[C@@H]1CC[C@]2(CO)CC[C@]3(C)[C@H](CC[C@@H]4[C@@]5(C)CCC(NCCO)C(C)(C)[C@@H]5CC[C@]43C)[C@@H]12` (stereo not given in full) was tested, and the growth was -31% (active). In the case of `O=C1/C(=C\c2cn(-c3ccccc3)nc2-c2ccc(-c3cccs3)cc2)CCc2ccccc21`, the growth is reported as 85.8% (inactive). `Cc1ccc(-c2nn(-c3ccccc3)cc2C=C2C(=O)ON=C2C(C)C)cc1` was tested, and the growth was 88.1% (inactive). With `CC/C(=C(/c1ccc(Cl)cc1)c1ccc(OCCN2CCCC2)cc1)c1ccc(OC)cc1` the growth was 86.3% (inactive). With `Cc1c(-c2nc3ccc(F)cc3c(=O)[nH]2)c2ccccc2n1C` the growth was 53.6% (inactive). `COC1=CC(c2ccc[nH]2)=N/C1=C\c1[nH]c(C)c(C(=O)OCc2ccccc2)c1C` was tested, and the growth was 12.1% (inactive). `COc1ccc(C/C(C)=C(/c2ccc(OCCN3CCCCC3)cc2)c2ccc(OC(=O)NCc3ccccc3)cc2)cc1` was tested, and the growth was -97.2% (active). In the case of `CC(C)N1CN2C(=S)NC3C2N(C1)C(=S)N3C` (stereo not given), the growth is reported as 104% (inactive). In the case of `CCCCN[C@H]1CC[C@@]2(C)[C@@H](CC[C@@]3(C)[C@H]2[C@H](O)C[C@H]2/C(=C(\CCC=C(C)C)C(=O)OC)[C@@H](OC(C)=O)C[C@@]23C)[C@@H]1C`, the growth is reported as 112% (inactive). `O=[N+]([O-])c1ccc(-c2nc(N3CCOCC3)c3c4c(sc3n2)CCCC4)cc1` was tested, and the growth was 113% (inactive). With `COc1cc(N2C(=O)[C@H](O)C2c2ccc(SC)cc2)cc(OC)c1OC` (stereo not given in full) the growth was 3.72% (active). In the case of `C#Cc1ccc(NC(=O)c2ccc(/C=C/C(=O)c3nccn3C)cc2)cc1`, the growth is reported as -86.8% (active). `Cc1nnc(NC(=O)c2nc(S(=O)(=O)Cc3ccc(F)cc3)ncc2Cl)s1` was tested, and the growth was 88.2% (inactive). In the case of `Cc1ccccc1/C=C1\CN(C(=O)OC(C)(C)C)C/C(=C\c2ccccc2C)C1=O`, the growth is reported as 9.09% (active). In the case of `C[C@]12C=CC(=O)C=C1CCC1C2[C@@H](O)C[C@@]2(C)C1CC[C@]2(O)C(=O)COC(=O)CCC(=O)O` (stereo not given in full), the growth is reported as 107% (inactive). `O=C(Cn1c2c(c3ccccc31)CCCC2)Nc1ccc(-c2nc3ccccc3s2)cc1` was tested, and the growth was 98.8% (inactive). `Cc1cc(Cl)ccc1Nc1nc(C(F)(F)F)ccc1C(=O)N/N=C/c1ccc([N+](=O)[O-])cc1` was tested, and the growth was 5.82% (active). For `O=C(Nn1c2c(sc1=NCc1ccccc1)C(=O)c1ccccc1C2=O)c1cc2ccc1CCc1ccc(cc1)CC2`, the growth was 88.8% (inactive). For `CC(C)c1ccc(COCc2cc(CN3CCCC3)c(O)c3ncccc23)cc1`, the growth was 18.6% (inactive). For `Cn1cccc1C(=O)C1C(c2cccc([N+](=O)[O-])c2)C2C3CCCCC3CN2C12C(=O)Nc1ccc(Cl)cc12` (stereo not given), the growth was 38.7% (inactive).
